Source: PubChem BioAssay (The Scripps Research Institute Molecular Screening Center)
Compounds with a hit are over-represented: about 0.86% of the library has one in this group of screens.
IDE cell inh – cellular human IDE inhibition | 320,000 tested, 0.41% active | inhibition, % at 5.59 µM | AID 434962 | P14735 | HEK cells, FAbetaB cleavage, fluorescence polarization;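 active = percent inhibition above the average of all tested compounds plus 3 SD, set per screening campaign, cut at about 16% in these data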;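 note: IDE supplied by intact live HEK cells; FP after avidin binding of uncleaved biotin substrate so inhibition keeps polarization high; 0% = DMSO wells and 100% = 60 µM reference IDE inhibitor Ii1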
TLR9-MyD88 inh – inhibitors of human TLR9-MyD88 binding | CHO BLA complementation TLR9-MyD88, CCF4 FRET ratio | Q9NR96+Q99836 | AID 504734 | 340,000 tested, 0.21% active | inhibition, % at 4.98 µM;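 active = inhibition above the mean over all tested compounds plus 3 SD, cut at about 21% in these data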;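 note: 0% = DMSO only wells and 100% = clavulanate BLA inhibitor control wells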
NOD2-RIPK2 inh – NOD2-RIPK2 protein interaction inhibition; O43353; CHO BLA complementation NOD2-RIPK2, CCF4 ratio; inhibition, % at 4.98 µM; 360,000 tested, 0.38% active; AID 624267; in the data active = inhibition above about 21%;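 note: 0% = vehicle only and 100% = reference blocker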
IDE cell activ – activators of human insulin-degrading enzyme in cells. AID 493087. HEK cells, FAbeta-B cleavage, fluorescence polarization; 0% vehicle, 100% cell-free pure enzyme wells. 340,000 tested, 0.073% active. activation, % at 5.96 µM;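 active = activation above the mean of all tested compounds plus 3 SD, set per screening campaign, cut at about 17% in these data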
TLR4-MyD88 BLA – TLR4-MyD88 interaction inhibition in cells; O00206+Q99836; HeLa CL3-4 TLR4/MyD88 BLA complementation, FRET ratio; inhibition, % at 8.4 µM; 200,000 tested, 0.18% active; AID 861; in the data active = inhibition above about 25%;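 note: 0% = vehicle and 100% = reference inhibitor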
Target sequence (O00206 whole entry, looked up): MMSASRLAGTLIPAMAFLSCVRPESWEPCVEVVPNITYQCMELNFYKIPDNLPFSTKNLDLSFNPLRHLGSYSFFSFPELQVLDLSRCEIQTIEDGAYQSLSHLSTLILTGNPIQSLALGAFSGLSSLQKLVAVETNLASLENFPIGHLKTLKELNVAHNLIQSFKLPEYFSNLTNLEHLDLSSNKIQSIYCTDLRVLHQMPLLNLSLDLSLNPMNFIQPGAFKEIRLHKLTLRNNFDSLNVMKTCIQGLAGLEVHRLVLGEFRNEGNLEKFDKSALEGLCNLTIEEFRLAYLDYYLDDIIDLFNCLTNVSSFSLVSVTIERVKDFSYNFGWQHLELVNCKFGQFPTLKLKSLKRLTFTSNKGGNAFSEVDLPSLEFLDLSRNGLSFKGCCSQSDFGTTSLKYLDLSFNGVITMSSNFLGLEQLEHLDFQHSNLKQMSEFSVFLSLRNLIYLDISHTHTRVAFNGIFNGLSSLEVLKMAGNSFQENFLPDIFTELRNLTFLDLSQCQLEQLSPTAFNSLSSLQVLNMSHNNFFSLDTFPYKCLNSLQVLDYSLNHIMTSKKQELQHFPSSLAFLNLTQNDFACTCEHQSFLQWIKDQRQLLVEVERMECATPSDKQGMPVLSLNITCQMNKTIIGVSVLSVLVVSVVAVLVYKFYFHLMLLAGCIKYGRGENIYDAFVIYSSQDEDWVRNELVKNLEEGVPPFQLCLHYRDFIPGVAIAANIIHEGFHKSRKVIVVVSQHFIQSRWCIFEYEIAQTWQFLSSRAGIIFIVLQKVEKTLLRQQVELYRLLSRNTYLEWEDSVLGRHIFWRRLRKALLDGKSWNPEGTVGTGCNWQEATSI
Target sequence (Q99836 whole entry, looked up): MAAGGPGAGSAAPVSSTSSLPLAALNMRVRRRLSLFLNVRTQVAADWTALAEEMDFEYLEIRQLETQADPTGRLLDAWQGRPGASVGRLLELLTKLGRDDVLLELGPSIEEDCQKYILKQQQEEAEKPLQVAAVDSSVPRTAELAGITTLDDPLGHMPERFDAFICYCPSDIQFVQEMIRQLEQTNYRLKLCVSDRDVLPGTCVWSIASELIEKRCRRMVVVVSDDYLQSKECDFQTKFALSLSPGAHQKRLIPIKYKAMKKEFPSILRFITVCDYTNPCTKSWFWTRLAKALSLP
NOD2 RIPK2 conf – NOD2-RIPK2 interaction inhibition confirmed; inhibition, % at 4.98 µM; CHO cells, NOD2-RIPK2 BLA complementation, CCF4 FRET; 1,200 tested, 70% active; shares compounds with NOD2-RIPK2 inh; AID 624370;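 active = mean inhibition across replicates above a set limit taken from the earlier primary screen, cut at about 21% in these data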;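 note: 0% = DMSO-only wells and the high end = clavulanate BLA-blocked wells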
BLA counter – NOD2-RIPK2 counterscreen BLA reporter activity; shares compounds with NOD2-RIPK2 inh; inhibition, % at 4.98 µM; 1,200 tested, 57% active; CHO BLA reporter, CCF4 FRET ratio;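 active = mean inhibition above the low-control mean inhibition plus three low-control SD, cut at about 11% in these data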;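 note: 0% = DMSO only wells and 100% = clavulanate high control wells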
An asterisk follows results filed as active; . = no result given; ! = repeats disagree.

SMILES	IDE cell inh	TLR9-MyD88 inh	NOD2-RIPK2 inh	IDE cell activ	TLR4-MyD88 BLA	NOD2 RIPK2 conf	BLA counter
Cc1ccc(-n2c(Cc3ccccc3)n[nH]c2=S)cc1	0	-7	2	-24	-1	.	.
CC1=C/C(=N\OS(=O)(=O)c2ccccc2)C(C)=CC1=O	11	12	54*	-4	-1	51*	13*
CN(C(=O)CC1C(=O)NCCN1Cc1cccc(F)c1F)C1CCOCC1 (stereo not drawn)	-1	-4	-10	0	.	.	.
CC(=O)Nc1sc(N/N=C\c2ccc(O)cc2)nc1-c1cccs1	4	0	0	3	.	.	.
O=C1CCN2C=Nc3cccc4ccc1c2c34	-21	16	23*	41*	11	32*	38*
COc1ccc(NC(=O)c2cccc([N+](=O)[O-])c2)cc1	3	3	0	4	-7	.	.
O=C(N/N=C/c1[nH]c2ccccc2c1Cl)c1cccc(Br)c1	1	.	24*	.	.	11	31*
CCN(CC)C(=O)CSc1nc2ncc(Br)cc2[nH]1	-7	-18	2	1	1	.	.
N#CC(C#N)=C1C=CC=CN1/C(=C\c1ccco1)C(=O)c1ccc(-c2ccccc2)cc1	9	15	22*	-9	9	78*	16*
Nc1ccc(-c2cnc3ccccc3n2)cc1	0	.	16	.	.	.	.
CCc1c(C(=O)NCc2ccccc2Cl)[nH]c(C)c1C(C)=O	9	2	3	2	13	.	.
CSc1nc(-c2ccccc2)cn1-c1ccc(NC(C)=O)cc1	7	4	-15	-3	0	.	.
CCCCNc1c(-c2ccc(-c3cccc(Cl)c3)cc2)nc2ccccn12	4	12	22*!	-5	.	16	16*
CCOc1ccc(C(=O)/C=C/c2cn(CN3CCN(C)CC3)c3ccccc23)cc1	1	16	26*	3	15	24*	37*
COc1ccc(/C=N/Nc2cc(C)nc3ccccc23)cc1	2	0	11	2	.	.	.
CCOc1cc(/C=C\[N+](=O)[O-])ccc1OCC(=O)Nc1ccccc1C	6	20	89*	-2	16	97*	13*
Cc1ccccc1CS(=O)(=O)c1nnc([C@H](Cc2ccccc2)NC(=O)OC(C)(C)C)o1	-2	12	57*	-3	8	50*	2
CCNC(=O)NS(=O)(=O)c1cnccc1Nc1cccc(Cl)c1	-1	4	-4	2	-3	.	.
Cc1ccc(CS(=O)(=O)c2ncc(Cl)c(C(=O)Nc3nnc(C(C)C)s3)n2)cc1	1	11	48*	6	.	45*	31*
Cn1cnc([N+](=O)[O-])c1S(=O)(=O)Oc1ccc(Cl)cc1	.	2	21*	-1	.	47*	-1
O=C(Cc1cccc2ccccc12)N1CCCc2ccccc21	4	0	24*	-1	10	11	6
CC(=O)C(C(C)=O)c1cc(NS(=O)(=O)c2ccccc2)ccc1NS(=O)(=O)c1ccccc1	0	3	-15	2	.	.	.
COc1ccc(-n2nc(C#N)c(Cl)cc2=O)cc1	.	.	49*	.	17	56*	8
C=CCOc1ccc(C(=O)/C=C2/C(=O)Nc3ccccc32)cc1	2	8	25*	0	.	-1	-2
O=C(O)c1cc(N=Nc2c(O)ccc3ccccc23)cc(C(=O)O)c1	.	-1	-1	0	-2	.	.
SMILES	IDE cell inh	TLR9-MyD88 inh	NOD2-RIPK2 inh	IDE cell activ	TLR4-MyD88 BLA	NOD2 RIPK2 conf	BLA counter
CC(=O)Nc1ccc(-c2cc(N)n(-c3ccccc3)n2)cc1	-5	-2	-15	9	.	.	.
CCOC(=O)C1=C(C)Nc2sc(C(=O)c3ccc(C)cc3)c(N)c2C1c1ccc(C(=O)OC)cc1 (stereo not drawn)	1	18	42*	4	14	9	17*
COc1ccc(C(=O)OCC(=O)Nc2cccc(C(C)=O)c2)c(OC)c1OC	4	-3	-2	5	.	.	.
O=C(OCC(=O)N1CCN(c2ccccc2)CC1)c1cc(F)c(F)cc1Cl	.	-7	21*	.	.	-14	-4
CCCCOc1ccc(C2NC(=O)NC(C)=C2C(C)=O)cc1OCC (stereo not drawn)	4	4	3	2	2	.	.
CC(=O)c1cc(C(=O)c2ccccc2)sc1Nc1ccccc1	9	-6	3	-4	-5	.	.
O=C1NC(Cc2ccccc2)C(=O)N1Cc1ccccc1 (stereo not drawn)	.	-2	-8	3	.	.	.
COc1ccccc1N1C(=O)c2cccc3c(C(=O)O)ccc(c23)C1=O	1	-9	-2	-11	-17	.	.
CCN(CC)c1ccc2c(C)c(-c3ccc(N)cc3)c(=O)oc2c1	0	12	27*	-4	15	24*	33*
Cc1ccc(SC/C(O)=C(\C#N)c2nc3ccccc3s2)cc1	7	-4	1	6	7	.	.
S=C(NCCc1ccccc1)N1CCn2cccc2C1c1cccnc1 (stereo not drawn)	1	-9	-7	-1	3	.	.
O=C(NC(=S)Nc1ccc2c(c1)OCCO2)c1ccccc1F	3	7	0	3	-1	.	.
O=c1ccsn1Cc1ccccc1	11	2	27*	-15	7	-4	1
COCC(=O)Nc1nc2n(n1)C(c1ccccc1)CC(c1ccc(OC)cc1)N2 (stereo not drawn)	0	13	28*	4	-2	26*	26*
O=c1c2ccccc2c(-c2cccc(C(F)(F)F)c2)nn1-c1ccccc1	-4	-1	-9	4	.	.	.
COc1ccc([N+](=O)[O-])c(S(=O)(=O)c2ccc(Cl)cc2)n1	-7	-3	21*	-3	.	48*	-11
COc1ccc(/C=C2\Oc3cc(OCC(=O)N4CCC[C@H]4C(=O)O)ccc3C2=O)c(OC)c1OC	3	5	1	5	.	.	.
CCN(CC)c1ccc(-c2nn3c(-c4ccccc4OC)nnc3s2)cc1	5	-4	23*	-2	-9	14	-7
COc1ccccc1/C=C(/NC(=O)c1ccc(Cl)cc1Cl)C(=O)O	2	7	32*	-4	-7	7	1
O=C(N/N=C/c1cc(Cl)cc(Cl)c1O)c1ccncc1	14	18	32*	-2	.	26*	26*
Cc1ccc2nc(SCC(=O)Nc3cc(C(F)(F)F)ccc3N3CCOCC3)[nH]c2c1	-6	4	34*	2	13	15	-1
CCOC(=O)CNc1c(-c2ccc(OC)cc2)nc2ccc(Cl)cn12	-17	4	5	0	3	.	.
